The values that follow come from PubChem BioAssay.

A number with no mark means an inactive call. For some of these results: Measured potencies and affinities stand elsewhere. Active and inactive are the calls of the source. Unless noted, no rule for the calls is given here.

A short description of test [1]: antimalarial activity against Dd2 strain (AID 2302;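 active = growth inhibition above 50% at the single 2 µM test dose, taken to imply half-maximal potency below 2 µM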;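 also: 0% = DMSO untreated growth and 100% = chloroquine plus artemisinin killed control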). The following applies: P. falciparum Dd2 in RBCs, LDH growth readout, 72 h; at 2 µM; stronger effect = higher value.
A short description of test [2]: HepG2 cytotoxicity, primary screen, cytotoxicity control for P. falciparum antimalarial project, cell-based, ATP luminescence (AID 2303;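 active = inhibition above 50%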;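 also: 0% = DMSO wells and 100% = digitonin-killed cells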). The following applies: HepG2 viability, 24-48 h, at 10 µM, stronger effect = higher value.
Test [3] has as its target L-lactate dehydrogenase (Plasmodium falciparum (isolate CDC / Honduras)) (UniProt Q27743). Nature of the test: PfLDH activity inhibition – cell lysate, 3D7 strain, counter-screen for P. falciparum growth inhibition project (AID 2304).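 Also: 0% = vehicle and 100% = reference inhibitor.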 The conditions noted are these: P. falciparum 3D7 crude extract, LDH APAD/NBT absorbance; at 2 µM; stronger effect = higher value. For orientation: Counterscreens check selectivity or assay interference.

Test [4] can be described thus: inhibition of 3D7 malaria parasite growth – strain 3D7 (AID 2306).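 Also: 0% = DMSO wells and 100% = chloroquine plus artemisinin control wells.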 The following applies: P. falciparum 3D7 erythrocytic growth, LDH absorbance, 72 h; at 2 µM; stronger effect = higher value.
Test [5] addresses Calcium-dependent protein kinase 1 (Plasmodium falciparum (isolate 3D7)) (UniProt P62344). As to the kind of experiment: PfCDPK1 kinase inhibitors, biochemical, TCAMS library (AID 1159585; cut-off not given, nearly all actives have IC50 up to about 0.98 µM;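 also: inhibitors leave more ATP so luminescence rises with inhibition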). The conditions noted are these: recombinant PfCDPK1, Kinase-Glo ATP depletion luminescence. A general note: Kinase-Glo measures the ATP left after a reaction by luminescence.
Test [6] has as its target Plasmodium falciparum protein kinase 6 (PK6, PF3D7_1337100) (UniProt Q8IDW1). As to the kind of experiment: PfPK6 kinase inhibitors, biochemical, TCAMS library (AID 1159586). The following applies: recombinant PfPK6, Kinase-Glo ATP depletion luminescence.
Test [7] addresses Protein kinase 7 (PK7), Plasmodium falciparum 3D7 (PF3D7_0213400) (UniProt Q7YTF7). Nature of the test: inhibition of Plasmodium PK7 catalytic activity – biochemical, TCAMS antimalarial set, Kinase-Glo luminescence (AID 1159587). The following applies: recombinant PfPK7, Kinase-Glo ATP depletion luminescence.
In test [8] the target is Calcium-dependent protein kinase 4 (Plasmodium falciparum (isolate 3D7)) (UniProt Q8IBS5). As to the kind of experiment: PfCDPK4 kinase inhibitors, biochemical, TCAMS library (AID 1159588; cut-off not given, nearly all actives have IC50 up to about 0.91 µM). The following applies: recombinant PfCDPK4, Kinase-Glo ATP depletion luminescence.
Sequence of Calcium-dependent protein kinase 4 (Plasmodium falciparum (isolate 3D7)) (Q8IBS5 whole entry, looked up): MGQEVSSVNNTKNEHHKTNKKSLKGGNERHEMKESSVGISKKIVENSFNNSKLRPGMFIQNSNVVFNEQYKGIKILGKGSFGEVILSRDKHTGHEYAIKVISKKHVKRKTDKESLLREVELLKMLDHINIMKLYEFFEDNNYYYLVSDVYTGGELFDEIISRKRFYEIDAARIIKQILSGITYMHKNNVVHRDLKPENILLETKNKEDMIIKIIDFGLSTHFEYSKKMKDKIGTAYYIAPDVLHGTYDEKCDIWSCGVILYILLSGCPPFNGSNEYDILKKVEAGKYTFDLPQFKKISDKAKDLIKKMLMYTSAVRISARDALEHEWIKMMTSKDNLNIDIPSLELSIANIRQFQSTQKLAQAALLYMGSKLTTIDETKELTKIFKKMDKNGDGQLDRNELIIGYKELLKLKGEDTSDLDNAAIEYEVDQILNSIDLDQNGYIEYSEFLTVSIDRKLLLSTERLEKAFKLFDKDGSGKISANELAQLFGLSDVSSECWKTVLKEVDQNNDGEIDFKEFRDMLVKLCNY

Sequence of Calcium-dependent protein kinase 1 (Plasmodium falciparum (isolate 3D7)) (P62344 whole entry, looked up): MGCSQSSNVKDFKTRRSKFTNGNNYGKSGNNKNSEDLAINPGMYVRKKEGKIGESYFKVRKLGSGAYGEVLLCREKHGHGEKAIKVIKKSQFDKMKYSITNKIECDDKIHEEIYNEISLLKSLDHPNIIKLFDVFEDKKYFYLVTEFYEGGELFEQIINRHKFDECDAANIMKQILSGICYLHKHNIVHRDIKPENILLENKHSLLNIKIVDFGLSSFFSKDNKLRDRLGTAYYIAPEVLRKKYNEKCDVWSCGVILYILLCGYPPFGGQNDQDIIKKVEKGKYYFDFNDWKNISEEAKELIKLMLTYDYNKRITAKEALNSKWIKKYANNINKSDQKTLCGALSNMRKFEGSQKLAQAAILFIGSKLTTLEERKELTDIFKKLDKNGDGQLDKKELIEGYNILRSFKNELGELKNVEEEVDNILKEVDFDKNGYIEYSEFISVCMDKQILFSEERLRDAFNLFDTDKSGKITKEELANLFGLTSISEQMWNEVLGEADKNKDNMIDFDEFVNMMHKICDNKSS
Sequence of L-lactate dehydrogenase (Plasmodium falciparum (isolate CDC / Honduras)) (Q27743 whole entry, looked up): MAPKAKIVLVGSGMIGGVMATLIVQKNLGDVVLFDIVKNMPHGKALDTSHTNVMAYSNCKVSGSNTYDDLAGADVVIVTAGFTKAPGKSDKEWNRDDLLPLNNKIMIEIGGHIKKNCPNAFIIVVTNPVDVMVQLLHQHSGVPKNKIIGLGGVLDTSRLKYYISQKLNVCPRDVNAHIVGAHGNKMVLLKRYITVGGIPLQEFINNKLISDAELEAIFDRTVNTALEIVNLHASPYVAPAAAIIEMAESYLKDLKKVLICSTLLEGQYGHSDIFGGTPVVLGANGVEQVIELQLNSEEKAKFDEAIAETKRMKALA
Sequence of Protein kinase 7 (PK7), Plasmodium falciparum 3D7 (PF3D7_0213400) (Q7YTF7 1-343): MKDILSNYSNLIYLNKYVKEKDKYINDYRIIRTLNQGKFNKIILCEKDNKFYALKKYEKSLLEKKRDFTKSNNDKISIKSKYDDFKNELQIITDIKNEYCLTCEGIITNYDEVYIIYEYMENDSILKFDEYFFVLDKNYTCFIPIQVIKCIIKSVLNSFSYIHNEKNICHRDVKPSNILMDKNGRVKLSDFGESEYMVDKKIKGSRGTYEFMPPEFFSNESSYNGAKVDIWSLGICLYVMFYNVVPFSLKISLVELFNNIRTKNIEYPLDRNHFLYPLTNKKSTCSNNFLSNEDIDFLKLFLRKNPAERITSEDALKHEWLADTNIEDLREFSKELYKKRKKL
Sequence of Plasmodium falciparum protein kinase 6 (PK6, PF3D7_1337100) (Q8IDW1 1-305): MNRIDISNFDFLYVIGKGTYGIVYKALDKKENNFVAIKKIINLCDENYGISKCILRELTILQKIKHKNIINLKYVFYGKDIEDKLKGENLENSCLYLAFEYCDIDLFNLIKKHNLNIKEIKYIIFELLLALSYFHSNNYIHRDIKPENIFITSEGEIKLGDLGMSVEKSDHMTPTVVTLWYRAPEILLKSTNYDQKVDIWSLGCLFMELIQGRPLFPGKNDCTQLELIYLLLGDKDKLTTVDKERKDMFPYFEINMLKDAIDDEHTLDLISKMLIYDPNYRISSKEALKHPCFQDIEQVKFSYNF

As for `CCCCC1(NC(=O)[C@@H](Nc2ccc(C#N)c3ccccc23)C2CCCCC2)CCCCC1`, the growth inhibition in test [1] is 84% (active); in test [4] it was 91% (active). Also, the inhibition in test [2] was 8%; in test [3], 0%. For the same molecule, the outcome in test [5], in test [6], in test [7] and in test [8] was inactive.
As for `COc1ccc(-c2cccc(NC(=O)c3cccc(Cl)c3)c2)cc1CN1CCN(C)CC1`, the growth inhibition in test [1] was 48%; in test [4], 101% (active). Besides, the inhibition was 27% in test [2] and 1% in test [3]. Also, the result in test [5], in test [6], in test [7] and in test [8] was inactive.
`COc1ccc(CNC2CCN(C)CC2)cc1-c1ccc(S(=O)(=O)NCCc2ccccn2)cc1`: the growth inhibition in test [1] is 17%; in test [4], 93% (active). Also, the inhibition in test [2] is 13%; in test [3], -5%. The result in test [5], in test [6], in test [7] and in test [8] was inactive.
On to `N#Cc1c(N2CCN(c3ccc(F)cc3)CC2)nc(N)c2c(N)nc3c(c12)CC(=O)N3C1CC1`, for which the growth inhibition in test [1] was 82% (active); in test [4], 95% (active). The results for the inhibition in test [2] and in test [3] were 2% and -8%, respectively. The outcome in test [5], in test [6], in test [7] and in test [8] was inactive.
On to `COc1ccc(Nc2nccc(N3CCC(NC(=O)Nc4cc(C)ccc4C)C3)n2)cc1` (stereo not given), for which the growth inhibition was 37% in test [1] and 91% (active) in test [4]. In addition, the inhibition is 10% in test [2] and -8% in test [3]. Besides, the outcome in test [5], in test [6], in test [7] and in test [8] was inactive.
`CCCC(C)NC(=O)[C@H]1CNCCN1C(=O)CCCc1ccccc1` (stereo not given in full): the growth inhibition in test [1] was 98% (active); in test [4], 96% (active). For the same molecule, the inhibition was 47% in test [2] and 4% in test [3]. Besides, the outcome in test [5], in test [6], in test [7] and in test [8] was inactive.
As for `O=C(/C=C/c1ccccc1Cl)Nc1ccc(Br)c(OCCN2CCN(CCN3CCOCC3)CC2)c1`, the values for the growth inhibition in test [1] and in test [4] were 91% (active) and 98% (active), respectively. Moreover, the values for the inhibition in test [2] and in test [3] were 22% and -3%, respectively. The outcome in test [5], in test [6], in test [7] and in test [8] was inactive.
As to `Cc1ccccc1C1CCN(C2CCC(NC(=O)c3cc(-c4ccc(Cl)cc4)cs3)CC2)CC1` (stereo not given), the growth inhibition in test [1] was 100% (active); in test [4] it was 101% (active). Also, the results for the inhibition in test [2] and in test [3] were 99% (active) and -2%, respectively. Besides, the outcome in test [5], in test [6], in test [7] and in test [8] was inactive.
On to `COc1cccc(Nc2c(C(N)=O)cnc3ccc(-c4ccccc4)cc23)c1`, for which the growth inhibition in test [1] is 99% (active); in test [4] it was 98% (active). Besides, the inhibition in test [2] is 2%; in test [3], -2%. Also, the result in test [5], in test [6], in test [7] and in test [8] was inactive.
As to `COc1cccc(NC(=O)Cn2c(C)c(C#N)c3ccccc32)c1`, the growth inhibition in test [1] is 100% (active); in test [4], 101% (active). Moreover, the figures for the inhibition in test [2] and in test [3] were 16% and 4%, respectively. For the same molecule, the result in test [5], in test [6], in test [7] and in test [8] was inactive.
For the molecule `COCCNCc1ccc(-c2ccc3c(Nc4ccc(F)cc4Cl)ccnc3c2)o1`, the growth inhibition in test [1] and in test [4] was 100% (active) in each case. For the same molecule, the inhibition in test [2] was 22%; in test [3] it was 2%. For the same molecule, the outcome in test [5], in test [6], in test [7] and in test [8] was inactive.
Consider `COc1cc2nc(N3CCN(C(=O)c4c(Cl)nsc4-c4ccccc4Cl)CC3)nc(N)c2cc1OC`, for which the growth inhibition in test [1] was 101% (active); in test [4] it was 100% (active). The inhibition in test [2] is 57% (active); in test [3] it was -6%. Moreover, the outcome in test [5], in test [6], in test [7] and in test [8] was inactive.
Consider `Cc1cccc2[nH]c(-c3ccc(-c4ccc(NC(=O)C(=O)c5cccn5C)cc4)cc3)nc12`, for which the growth inhibition was 15% in test [1] and 95% (active) in test [4]. The inhibition in test [2] is 40%; in test [3], 8%. For the same molecule, the result in test [5], in test [6], in test [7] and in test [8] was inactive.
Take `COc1ccccc1/C=C/C(=O)N(C)C1CCN(CCCCCNC(=O)/C=C/c2ccc(Cl)c(Cl)c2)C1` (stereo not given): the growth inhibition in test [1] is 14%; in test [4], 94% (active). In addition, the inhibition is 10% in test [2] and -14% in test [3]. The outcome in test [5], in test [6], in test [7] and in test [8] was inactive.
Turning to `Cc1cccc2[nH]c(-c3cc(-c4cccc(Cl)c4)cnc3N)nc12`, the growth inhibition in test [1] was 99% (active); in test [4], 101% (active). For the same molecule, the inhibition was 32% in test [2] and 2% in test [3]. In addition, the result in test [5], in test [6], in test [7] and in test [8] was inactive.
In the case of `O=C(Nc1cccc(-c2cccc(-c3nc4ccc(C(F)(F)F)cc4[nH]3)c2)c1)c1ccoc1`, the growth inhibition in test [1] is 61% (active); in test [4], 99% (active). The inhibition in test [2] was 32%; in test [3], -2%. Further, the result in test [5], in test [6], in test [7] and in test [8] was inactive.
With `CC(CN1CCN(C)CC1)C(=O)Nc1cccc(-c2cccc(-c3nc4ccccc4[nH]3)c2)c1` (stereo not given), the growth inhibition was 19% in test [1] and 88% (active) in test [4]. Moreover, the inhibition in test [2] is 23%; in test [3], -3%. Moreover, the outcome in test [5], in test [6], in test [7] and in test [8] was inactive.
Turning to `O=c1c2sc(-c3ccc(Cl)cc3)cc2ncn1Cc1ccc(OCCN2CCCC2)c2ccccc12`, the growth inhibition is 81% (active) in test [1] and 100% (active) in test [4]. Besides, the inhibition in test [2] was 38%; in test [3], 1%. The result in test [5], in test [6], in test [7] and in test [8] was inactive.
Turning to `CN1CCC(NCc2ccc(-c3ccc(C(F)(F)F)cc3)cc2)CC1`, the results for the growth inhibition in test [1] and in test [4] were 71% (active) and 99% (active), respectively. The inhibition is 54% (active) in test [2] and 5% in test [3]. The outcome in test [5], in test [6], in test [7] and in test [8] was inactive.
Regarding `CC(=O)c1cccc(Nc2nc3c(C#N)c(OCc4cc(Cl)cc(Cl)c4)ccc3[nH]2)c1`, the results for the growth inhibition in test [1] and in test [4] were 45% and 86% (active), respectively. Also, the inhibition in test [2] is 29%; in test [3], 0%. The result in test [5], in test [6], in test [7] and in test [8] was inactive.

As usually defined, the inhibition is the change of the read-out against control, counted positive when it falls.
